Results as given in PubChem BioAssay AID504942 (Broad Institute, 2011).
Potency and affinity values are given separately. Calls of active or inactive are those of the source. A call without a number means that no potency is given here. No rule for the calls is given here.

Experiment: toxicity to human HeLa cells – cell-based, 48 h, plate reader, cherry-picks, cytotoxicity control, dose response (AID 504942)
Details: series mostly up to 38 µM

Row | Structure (SMILES) | outcome
1 | O=CN(c1ccccc1)c1ccc2ccccc2c1 | inactive
2 | Nc1ccc(OCc2ccccc2)cc1[N+](=O)[O-] | inactive
3 | O=C(NC1CCCCCCC1)c1cccc(Cl)c1 | inactive
4 | O=S1(=O)CCOC[C@H](c2ccccc2)N1Cc1cccc(Cl)c1 | inactive
5 | O=[N+]([O-])c1ccc(N2CCCC2)nc1 | inactive
6 | O=C(NCC1CC1)c1cc([N+](=O)[O-])cc([N+](=O)[O-])c1 | inactive
7 | N#CCn1c(C2CCCCC2)nc2ccccc2c1=O | inactive
8 | CCNC(=O)COc1ccc2ccccc2c1 | inactive
9 | CC(C)N=C(NC#N)SCc1ccccc1F | inactive
10 | COC(=O)c1ccc(OC(=O)c2ccco2)cc1 | inactive
11 | COc1ccc(/C=C/C(=O)c2ccoc2)cc1 | inactive
12 | O=C(NC1CCS(=O)(=O)C1)c1cccc(Br)c1 (centres undefined) | inactive
13 | CC(C)(C)NC(=O)c1cc(Cl)ccc1[N+](=O)[O-] | inactive
14 | Cc1ccc(C(C#N)c2ccc(Cl)nn2)cc1 (centres undefined) | inactive
15 | O=[N+]([O-])c1ccc(-c2cccnc2)cc1 | inactive
16 | CC(C)CCNC(=O)c1cccc(Cl)c1 | inactive
17 | Cc1cc(NC(=O)c2cc([N+](=O)[O-])cc([N+](=O)[O-])c2C)no1 | inactive
18 | Clc1ccc2scc(CN3CCCCC3)c2c1 | inactive
19 | Cc1cc(NC(=O)c2c(F)c(F)c(F)c(F)c2F)no1 | inactive
20 | COc1ccccc1C(C#N)c1cccc(Cl)n1 (centres undefined) | inactive
21 | CCOc1ccc(-n2cccc2C=O)cc1 | inactive
22 | O=C1C=C(c2cc(F)ccc2F)C[C@@H](c2ccc(F)cc2)C1 | inactive
23 | N#CC(c1ccc(Cl)cc1)c1ncc(C(F)(F)F)cc1Cl (centres undefined) | inactive
24 | CCOC(=O)c1cc2c(s1)-c1c(C)cccc1OC2 | inactive
25 | OC(c1cccc(Cl)c1)c1nccc2ccccc12 (centres undefined) | inactive
26 | CCOC(=O)CCCn1ncn2c(cc3occc32)c1=O | inactive
27 | Cc1cc(S(=O)(=O)NCC2CC2)c(Cl)cc1Cl | inactive
28 | Cc1cccc(C(C#N)c2ccc(Cl)nn2)c1 (centres undefined) | inactive
29 | Cc1cc(NC(=O)c2cc([N+](=O)[O-])ccc2Cl)no1 | inactive
